CHX counter = affects cycloheximide protein synthesis inhibition readout, counter-screen; cell reporter, cycloheximide protein synthesis inhibition counterscreen; max response, %; 300,000 tested, 12% active; AID 2314; in the data active means max response mostly above about 13%, no sharp cut-off; inactive means mostly below about 14%; further: read at 38.3 µM for the half of the compounds with a filed dose
NS1 function inh = influenza NS1 inhibition | Potency, µM (top dose mostly 46.1 µM) | 270,000 tested, 0.4% active; calls by dose curve; further: actives are rising curves; nearly all actives have a fitted effect of over 50% in size
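S. cerevisiae expressing influenza A NS1, grown in glucose, washed, then diluted 1:100 into pH 6.0 -URA galactose medium with 23 nl compound. Growth recovery read as OD600; NS1-free strain serves as control.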
SARS PLpro yeast = SARS-CoV PLP inhibition in yeast | S. cerevisiae expressing SARS-CoV PLpro, growth rescue | Potency, µM (doses to about 32.9 µM), usual class: activators | 330,000 tested, 0.19% active | AID 485353; calls by dose curve; further: nearly all actives have a fitted effect of over 55% in size
Pf growth 96h = P. falciparum growth inhibition at 96 hour, primary screen for plastid delayed-death inhibitors | P. falciparum luciferase reporter growth, 96 h | Potency, µM (highest dose often 28.7 µM), usual class: inhibitors | 320,000 tested, 6.9% active | AID 504834
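Readout is luminescence from an integrated firefly luciferase in P. falciparum. Red cells, 2% hematocrit and 0.05% parasitemia final, were cultured with compound through two parasite generations (96 hours) at 37 C, 5% CO2.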
Pf growth 48h = inhibits P. falciparum growth in the first generation, 48 h. P. falciparum luciferase growth in erythrocytes, 48 h. Potency, µM (series often up to 28.7 µM), most hits filed as inhibitors. 310,000 tested, 5.9% active. AID 504832
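Parasite viability was followed by luminescence of a genomically integrated firefly luciferase. Cultures held 0.1% parasitemia at 2% hematocrit (final), incubated under 5% CO2 at 37 C.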
Shiga inhibitor = blocks Shiga toxin action in Vero cells | AID 2315 | Vero cells, Shiga toxin protein synthesis inhibition reporter | 290,000 tested, 9.2% active | inhibition, % at 38.7 µM; in the data active means inhibition mostly above about 28%, no sharp cut-off; inactive means mostly below about 43%
Of the large screens only hits and unclear results are named; the others gave an inactive call. The list is not random: actives were taken first. Their share in the collection is about 21%. Unless noted, the call rests on the fitted dose curve; in most records, active means well fitted inhibition curve with a large enough effect; inconclusive means small, poorly fitted or top-dose-only effect, or another doubt; inactive means no such curve, though single readings can be large or run the other way.

Cc1ccc(OCc2ccc(-c3ccccc3)cc2)c([N+](=O)[O-])n1	CHX counter 25.1
NC(=O)C1CC(=O)N(c2ccc(OCc3ccc([N+](=O)[O-])cc3)cc2)C1 (centres undefined)	CHX counter 26 (no result: Shiga inhibitor)
COC(=O)NCCOC(=O)N(O)c1ccc(Br)cc1	NS1 function inh inconclusive, Pf growth 96h inconclusive, Pf growth 48h 9.3µM
CCOC(=O)c1c(C)n(C)c2ccc(OCC(O)CN3CCN(C)CC3)cc12 (centres undefined)	none (no result: Pf growth 48h)
CCN(CC)c1nc(Oc2ccc(C(=O)NN)cc2)nc(Oc2ccc(C(=O)NN)cc2)n1	NS1 function inh inconclusive, Pf growth 96h 9.3µM, Pf growth 48h 9.3µM
Cc1cc(C)c2c(CC(=O)NC(C)C)coc2c1	none (no result: NS1 function inh)
O=[N+]([O-])c1cccc(-c2n[nH]c(=S)n2-c2ccccc2)c1	none
COc1ccc(OCCn2c(N)nc3ccccc32)cc1	Pf growth 96h inconclusive, Pf growth 48h inconclusive
COc1ccc(-c2nc(CSCC(=O)NC3CCN(Cc4ccccc4)CC3)c(C)o2)cc1OC	Pf growth 96h 10.4µM, Pf growth 48h inconclusive
Clc1ccc(/C=N/NC2=Nc3cccc4cccc2c34)cc1	CHX counter 24, Shiga inhibitor 85
COc1ccc(OC2CCN(S(=O)(=O)c3cccc(F)c3)CC2)cc1	CHX counter 36, Shiga inhibitor 81
O=C(Nc1ccccc1)C1=C[C@H](c2csc3ccccc23)C[C@H](OCCCCO)O1	CHX counter 12, Pf growth 96h 8.3µM, Pf growth 48h inconclusive
COc1ccc(C(=O)NCCC2=CCCCC2)cc1S(=O)(=O)N1CCOCC1	Pf growth 96h inconclusive, Pf growth 48h inconclusive (no result: CHX counter, NS1 function inh, Shiga inhibitor)
COC(=O)[C@@]1(C)[C@H]2C(=O)N(C)C(=O)[C@H]2[C@H]2CN=C(SCc3ccc(Cl)cc3)N21	none (no result: CHX counter, NS1 function inh, Pf growth 96h, Pf growth 48h, Shiga inhibitor)
COc1ccccc1CNC1CCN(Cc2ccccc2)CC1	Pf growth 96h inconclusive
O=C(NCCc1nnc2ccc(SCC(=O)N3CCCC3)nn12)c1ccc(F)cc1	Pf growth 96h inconclusive
CCOC(=O)C1(Cc2cccc(OC)c2)CCN(Cc2cccc(OC)c2O)CC1	Pf growth 96h 13.1µM, Pf growth 48h inconclusive
CCN1CCN(Cc2ccc(NC(=O)c3ccc(C)c(NC(=O)C[C@@H]4NC(=O)[C@H](Cc5ccccc5)NC4=O)c3)cc2C(F)(F)F)CC1	Pf growth 96h inconclusive, Pf growth 48h inconclusive
CCOc1ccc(NC(=O)CSc2nnc(CCNC(=O)c3ccc(OC)cc3)n2C)cc1	none (no result: Pf growth 48h)
Cc1cc(NC(=O)COc2cccc(Oc3ccccc3)c2)no1	Pf growth 48h inconclusive
O=C(CN1CCN(c2ccc(O)cc2)CC1)NCC(=O)Nc1ccc(F)c(F)c1F	Pf growth 96h inconclusive, Pf growth 48h inconclusive (no result: CHX counter, NS1 function inh, Shiga inhibitor)
Fc1ccc(CN2CCCCCCC2)cc1	none (no result: Pf growth 48h)
Nc1n[nH]c(C2CC2)c1N=Nc1ccc(Cl)c(Cl)c1	NS1 function inh inconclusive, Shiga inhibitor 51
CN(Cc1cccs1)C(=O)COc1cccc2c1OC(C)(C)C2	none (no result: CHX counter, NS1 function inh, Pf growth 96h, Pf growth 48h, Shiga inhibitor)
CC(NC(=O)CCN1C(=O)c2ccccc2C1=O)c1ccccc1 (centres undefined)	Pf growth 96h inconclusive
CC1CCCCC12NC(=O)N(CC(=O)N1CCc3ccccc3C1)C2=O (centres undefined)	none (no result: CHX counter, NS1 function inh, Shiga inhibitor)
COc1ccc(/C=N/NC(=O)c2ccccc2OC)cc1COc1ccccc1[N+](=O)[O-]	none
O=C(c1cccc([N+](=O)[O-])c1)n1nc(-c2ccccc2)nc1NCc1ccccc1	CHX counter 20, Shiga inhibitor 48
O=C(CCCn1nnnc1CN1CCOCC1)N1CCC(c2ccc(F)cc2)C1 (centres undefined)	Pf growth 96h 7.4µM
Cc1ccc(-c2csc3nc(C)n(N)c(=O)c23)o1	CHX counter 45.6, Shiga inhibitor 47.4 (no result: Pf growth 48h)
CC(=O)c1cc(C#N)c(SCC(=O)OC(C)(C)C)nc1C	CHX counter 19, Pf growth 96h inconclusive
O=C(c1ccc(N2C(=O)CCC2=O)cc1)N1CCN(c2ccccc2)CC1	none (no result: Pf growth 96h)
C=CCN(CC=C)CCOc1cc(C)ccc1[N+](=O)[O-]	CHX counter 18, Shiga inhibitor 40 (no result: NS1 function inh)
c1cnc2c(SCc3ccc(-c4nnco4)cc3)cccc2c1	CHX counter 38.6, Shiga inhibitor 67.9
CC1(C)CC(=O)C2=C(C1)Nc1ccccc1NC2c1ccccc1F (centres undefined)	Pf growth 48h inconclusive
CC(C)n1cnc2c(N(C)c3cccc(Cl)c3)nc(N(CCO)CCO)nc21	Pf growth 96h 9.3µM, Pf growth 48h 13µM
CC(=O)Oc1ccc2nc(-c3ccc(Br)o3)oc(=O)c2c1	none
